# Experimental data as given in publication PMC11102866, “Nucleosome-bound NR5A2 structure reveals pioneer factor mechanism by DNA minor groove anchor competition”.
# B1: 122 (nucleosome)
# DNA 1: ATCCTGGAGAATCCCGGTGCCGAGGCCGCTCAATTGGTCGTAGACAGCTCTAGCACCGCTTAAACGCACGTACGCGCTGTCCCCCGCGTTTTAACCGCCAAGGGGATTACTCCCTAGTCTCCAGTCAAGGCCAAGATATATACATCCTGTGAT
# DNA 2: ATCACAGGATGTATATATCTTGGCCTTGACTGGAGACTAGGGAGTAATCCCCTTGGCGGTTAAAACGCGGGGGACAGCGCGTACGTGCGTTTAAGCGGTGCTAGAGCTGTCTACGACCAATTGAGCGGCCTCGGCACCGGGATTCTCCAGGAT
# modifications: reconstituted with mouse histones H2A, H2B, H3.3 and H4
# B2: 123 (nucleosome)
# DNA 1: ATCCTGGAGAATCCCGGTGCCGAGGCCGCTCAATTGGTCGTAGACAGCTCTAGCACCGCTTAAACGCACGTACGCGCTGTCCCCCGCGTTTTAACCGCCAAGGGGATTACTCCCTAGTCTCCAGGTCAAGGCCAGATATATACATCCTGTGAT
# DNA 2: ATCACAGGATGTATATATCTGGCCTTGACCTGGAGACTAGGGAGTAATCCCCTTGGCGGTTAAAACGCGGGGGACAGCGCGTACGTGCGTTTAAGCGGTGCTAGAGCTGTCTACGACCAATTGAGCGGCCTCGGCACCGGGATTCTCCAGGAT
# modifications: reconstituted with mouse histones H2A, H2B, H3.3 and H4
# B3: 124 (nucleosome)
# DNA 1: ATCCTGGAGAATCCCGGTGCCGAGGCCGCTCAATTGGTCGTAGACAGCTCTAGCACCGCTTAAACGCACGTACGCGCTGTCCCCCGCGTTTTAACCGCCAAGGGGATTACTCCCTAGTCTCCAGGCTCAAGGCCAATATATACATCCTGTGAT
# DNA 2: ATCACAGGATGTATATATTGGCCTTGAGCCTGGAGACTAGGGAGTAATCCCCTTGGCGGTTAAAACGCGGGGGACAGCGCGTACGTGCGTTTAAGCGGTGCTAGAGCTGTCTACGACCAATTGAGCGGCCTCGGCACCGGGATTCTCCAGGAT
# modifications: reconstituted with mouse histones H2A, H2B, H3.3 and H4
# B4: 125 (nucleosome)
# DNA 1: ATCCTGGAGAATCCCGGTGCCGAGGCCGCTCAATTGGTCGTAGACAGCTCTAGCACCGCTTAAACGCACGTACGCGCTGTCCCCCGCGTTTTAACCGCCAAGGGGATTACTCCCTAGTCTCCAGGCATCAAGGCCATATATACATCCTGTGAT
# DNA 2: ATCACAGGATGTATATATGGCCTTGATGCCTGGAGACTAGGGAGTAATCCCCTTGGCGGTTAAAACGCGGGGGACAGCGCGTACGTGCGTTTAAGCGGTGCTAGAGCTGTCTACGACCAATTGAGCGGCCTCGGCACCGGGATTCTCCAGGAT
# modifications: reconstituted with mouse histones H2A, H2B, H3.3 and H4
# B5: 113 (nucleosome)
# DNA 1: ATCCTGGAGAATCCCGGTGCCGAGGCCGCTCAATTGGTCGTAGACAGCTCTAGCACCGCTTAAACGCACGTACGCGCTGTCCCCCGCGTTTTAACCGCCAAGGGGATTACTCCCTTCAAGGCCAGCACGTGTCAGATATATACATCCTGTGAT
# DNA 2: ATCACAGGATGTATATATCTGACACGTGCTGGCCTTGAAGGGAGTAATCCCCTTGGCGGTTAAAACGCGGGGGACAGCGCGTACGTGCGTTTAAGCGGTGCTAGAGCTGTCTACGACCAATTGAGCGGCCTCGGCACCGGGATTCTCCAGGAT
# modifications: reconstituted with mouse histones H2A, H2B, H3.3 and H4
# B6: 116 (nucleosome)
# DNA 1: ATCCTGGAGAATCCCGGTGCCGAGGCCGCTCAATTGGTCGTAGACAGCTCTAGCACCGCTTAAACGCACGTACGCGCTGTCCCCCGCGTTTTAACCGCCAAGGGGATTACTCCCTAGTTCAAGGCCACGTGTCAGATATATACATCCTGTGAT
# DNA 2: ATCACAGGATGTATATATCTGACACGTGGCCTTGAACTAGGGAGTAATCCCCTTGGCGGTTAAAACGCGGGGGACAGCGCGTACGTGCGTTTAAGCGGTGCTAGAGCTGTCTACGACCAATTGAGCGGCCTCGGCACCGGGATTCTCCAGGAT
# modifications: reconstituted with mouse histones H2A, H2B, H3.3 and H4
# B7: 118 (nucleosome)
# DNA 1: ATCCTGGAGAATCCCGGTGCCGAGGCCGCTCAATTGGTCGTAGACAGCTCTAGCACCGCTTAAACGCACGTACGCGCTGTCCCCCGCGTTTTAACCGCCAAGGGGATTACTCCCTAGTCTTCAAGGCCATGTCAGATATATACATCCTGTGAT
# DNA 2: ATCACAGGATGTATATATCTGACATGGCCTTGAAGACTAGGGAGTAATCCCCTTGGCGGTTAAAACGCGGGGGACAGCGCGTACGTGCGTTTAAGCGGTGCTAGAGCTGTCTACGACCAATTGAGCGGCCTCGGCACCGGGATTCTCCAGGAT
# modifications: reconstituted with mouse histones H2A, H2B, H3.3 and H4
# Target: NR5A2 wild type;histone octamer (Homo sapiens;, UniProt O00482;C0HKE1;Q6ZWY9;P84244;P62806 1-541;2-130;2-126;2-136;2-103, |)
# Test: SeEN-seq (EMSA of nucleosome library followed by sequencing); 0.8 uM human NR5A2; 20 mM Tris-HCl pH 7.5, 120 mM NaCl, 1 mM MgCl2, 10 uM ZnCl2, 1 mM DTT, 100 ug/ml BSA, room temperature, 30 min; 0.1 uM nucleosome library; high values mean tight binding
row,Binder,binding signal
1,B1,"0.909 log2 enrichment (bound/unbound, relative to Widom 601)"
2,B2,"1.01 log2 enrichment (bound/unbound, relative to Widom 601)"
3,B3,"3.87 log2 enrichment (bound/unbound, relative to Widom 601)"
4,B4,"4.55 log2 enrichment (bound/unbound, relative to Widom 601)"
5,B5,"0.896 log2 enrichment (bound/unbound, relative to Widom 601)"
6,B6,"1.39 log2 enrichment (bound/unbound, relative to Widom 601)"
7,B7,"1.08 log2 enrichment (bound/unbound, relative to Widom 601)"

# Target: mouse Nr5a2 wild type;histone octamer (Mus musculus;, UniProt P45448;C0HKE1;Q6ZWY9;P84244;P62806 1-560;2-130;2-126;2-136;2-103, |)
# Test: SeEN-seq (EMSA of nucleosome library followed by sequencing); 1.2 uM mouse Nr5a2; 20 mM Tris-HCl pH 7.5, 120 mM NaCl, 1 mM MgCl2, 10 uM ZnCl2, 1 mM DTT, 100 ug/ml BSA, room temperature, 30 min; 0.1 uM nucleosome library; high values mean tight binding
row,Binder,binding signal
1,B1,"0.939 log2 enrichment (bound/unbound, relative to Widom 601)"
2,B2,"1.41 log2 enrichment (bound/unbound, relative to Widom 601)"
3,B3,"2.91 log2 enrichment (bound/unbound, relative to Widom 601)"
4,B4,"3.58 log2 enrichment (bound/unbound, relative to Widom 601)"
5,B5,"0.869 log2 enrichment (bound/unbound, relative to Widom 601)"
6,B6,"2.15 log2 enrichment (bound/unbound, relative to Widom 601)"
7,B7,"1.4 log2 enrichment (bound/unbound, relative to Widom 601)"
